# KDM5B inhibitor: Primary screen for KDM5B Histone Demethylases FDH-coupled qHTS | Lysine-specific demethylase 5B (Homo sapiens), Q9UGL1 | Potency, µM (top dose mostly 57.7 µM), most hits filed as inhibitors | 220,000 tested, 2.6% active | KDM5B demethylase, FDH-coupled NADH fluorescence (FDH is formaldehyde dehydrogenase); further: potency means the concentration at half of the fitted maximal effect; 0% is about no effect; nearly all actives have a fitted effect of over 70% in size
#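 Coupled FDH/NAD⁺ fluorescence readout. KDM5BΔAP 200 nM final; compound titration, 10 min RT preincubation; substrate mix 12.5 µM H3K4me3, 25 µM 2-OG, 50 µM Fe(II), 100 µM ascorbate, 0.25 mM NAD⁺, 0.25 U/mL FDH; ΔRFU over 30 min.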
# SNCA expr inhib: Primary qHTS assay for inhibitors of alpha-synuclein gene (SNCA) expression; AID 1671194, 2021; 140,000 tested, 0.17% active; Potency, µM (top dose mostly 57.2 µM), for the others: top-dose activity change, negative = inhibition, hits mostly inhibitors; HEK-293 SNCA-luciferase knock-in, luminescence, 24 h;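 further: potency means the concentration at half of the fitted maximal effect; plate controls were DMSO cells for no effect and cell-free wells for full effect; nearly all actives have a fitted effect of over 45% in size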
# SNCA viab count: GF-AFC viability counterscreen for inhibitors of alpha-synuclein gene (SNCA) expression; HEK-293-SNCA-luc viability, GF-AFC fluorescence, 24 h; Potency, µM (highest dose often 57.1 µM), for inactives: top-dose activity change, negative = cytotoxicity, actives largely listed as cytotoxic; 150,000 tested, 0.12% active;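 further: potency means the concentration at half of the fitted maximal effect; 0% = DMSO-treated cells and -100% = medium-only wells without cells; nearly all actives have a fitted effect of over 30% in size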
#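 HEK-293-SNCA-luc cells (1500/well) plated 24 h, then exposed 24 h to a dilution series; GF-AFC added 30 min at 37C, fluorescence 405/540 nm; normalised to medium-only and DMSO wells, Hill fit.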
# IP6K1 inhibitor: Primary qHTS assay for small molecule inhibitors of Inositol hexaphosphate kinase 1 (IP6K1) | 140,000 tested, 0.81% active | activity change, % (series mostly up to about 58 µM) | IP6K1 kinase, ADP-Glo luminescence, 2 h; active compounds read low; in the data active means activity change below about -25%; further: on the % scale 0 is the no-effect control and ±100 the full control effect
# Target sequence (Q92551 whole entry, looked up): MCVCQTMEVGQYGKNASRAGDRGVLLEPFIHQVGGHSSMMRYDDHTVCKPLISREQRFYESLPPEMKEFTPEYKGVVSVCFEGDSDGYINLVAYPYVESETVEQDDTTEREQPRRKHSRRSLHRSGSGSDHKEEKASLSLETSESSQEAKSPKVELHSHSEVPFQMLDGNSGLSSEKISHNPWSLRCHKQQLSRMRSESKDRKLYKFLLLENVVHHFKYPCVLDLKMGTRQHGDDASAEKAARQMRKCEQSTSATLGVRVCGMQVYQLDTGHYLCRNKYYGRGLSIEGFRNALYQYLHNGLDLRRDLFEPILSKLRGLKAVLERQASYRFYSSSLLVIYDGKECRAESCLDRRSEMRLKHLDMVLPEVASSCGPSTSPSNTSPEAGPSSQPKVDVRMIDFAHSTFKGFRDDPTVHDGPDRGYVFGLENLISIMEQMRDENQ
#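 ADP-Glo luminescence measures ADP made by human IP6K1 during a 2 h RT reaction with ATP/IP6 (mix at 1.3 mM/130 uM); top library doses 57.5 and 19.1 uM final.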
# An asterisk follows results filed as active; i = inactive; ? = inconclusive; nt = not tested or not shown; [ ] = remark or other dose. An excerpt weighted towards active compounds, which were near 3% of everything screened. Unless noted, the call rests on the fitted dose curve; in most records, active means well fitted curve in the direction sought with a large enough effect; inconclusive means small, poorly fitted or top-dose-only effect, or another doubt; inactive means no such curve, though single readings can be large; an effect the other way counts as inactive or inconclusive.
SMILES,KDM5B inhibitor,SNCA expr inhib,SNCA viab count,IP6K1 inhibitor
Cn1ncc2c(C(=O)NCc3cccnc3)cc(-c3ccc([S+](C)(=O)[O-])cc3)nc21,79.4µM*,8.2%,-15.5%,-4.1
COCc1ccc2c(c1)c(OC(C)(C)C(=O)NCC[S+](C)(=O)[O-])nn2Cc1ccccc1,28.2µM*,49.2%,10.6%,4.6
CCn1cc(CN2CCN(C(=O)c3cccs3)CC2)ccc1=O,11.2µM*,36.5%,2.6%,-2.1
Cc1ccc(CC(=O)NC(C)C(=O)N2CCN(c3ccccn3)CC2)cc1 (stereo not given),28.2µM*,3.5%,-4.6%,9.5
COc1ccccc1CNC(=O)c1cc2n(n1)CC(c1ccc3c(c1)OCO3)OC2 (stereo not given),25.1µM*,?,-0.2%,0.0
O=C(CSc1nc2nc[nH]c2c(=O)[nH]1)NCc1ccccc1Cl,i,nt,nt,nt
CC(C)C[C@@H]1N[C@H](C(=O)NCc2ccccn2)Cc2c[nH]c3cccc1c23,?,?,-29.9%[87.6 µM],7.9
c1cc(-c2noc([C@@H]3CCCN3C3CCOCC3)n2)cc(N2CCCC2)n1,?,65.1%[87.6 µM],0.1%[87.6 µM],0.4
CN(C)CCNC(=O)c1nc2nc(-c3ccccc3)c(Cl)cc2n1C,39.8µM*,31.8%[87.6 µM],0.9%[87.6 µM],11.6
c1cc(N2CCOCC2)ncc1-c1noc([C@@H]2CCCN2C2CCOCC2)n1,?,41.9%[87.6 µM],-1.6%[87.6 µM],26.6
c1ccc(-c2ccnc3nc(-c4cccs4)nn23)cc1,31.6µM*,131.0%,3.3%,-7.2
CC1=C(C(=O)OC(C)C)C(c2ccccc2F)N2C(CC(=O)N3CCCC3)=CSC2=N1 (stereo not given),?,-10.5%,-5.3%,-6.1
COc1ccc2nc3n(c2c1)[C@@H](CNC(=O)C1CCOCC1)COC3,39.8µM*,-3.3%[87.6 µM],-14.5%[87.6 µM],1.3
Cc1ccc(C(=O)N2CCCn3cc(-c4cccc(C#N)c4)nc32)cc1,31.6µM*,73.2%,4.8%,7.3
COC(=O)C1=C(C)N=C2SC=C(CC(=O)N3CCCC3)N2C1c1cccc(OC)c1OC (stereo not given),?,16.7%,-9.1%,3.8
Cc1cc(N2CCC(NCc3nc[nH]c3C)CC2)nc(-c2ccccc2O)n1,?,-20.3%,-14.7%,-6.2
COc1ccc2cc(CN3CCCC(C#N)C3)c(-c3cccs3)nc2c1 (stereo not given),31.6µM*,0.3%,-5.7%,13.4
CS(=O)(=O)CC(O)c1cc2n(n1)CCN(c1cncc(C(N)=O)n1)C2 (stereo not given),25.1µM*,-9.2%,2.3%,11.2
CN(Cc1cccnc1)C(=O)CCC[C@@H]1[C@H]2CCCN3CCC[C@@H](CN1Cc1cccnc1)[C@@H]23,22.4µM*,-8.9%,6.4%,5.2
C/C=C(/C)C(=O)O[C@H]1[C@H](OC(=O)/C(C)=C\C)[C@@]23C(CC1(C)C)[C@]1(CCC4[C@@]5(C)CC[C@H](O[C@@H]6O[C@H](C(=O)O)[C@@H](O)[C@H](O[C@@H]7O[C@H](CO)[C@H](O)[C@H](O)[C@H]7O[C@@H]7O[C@@H](C)[C@H](O)[C@@H](O)[C@H]7O[C@@H]7OC[C@@H](O)[C@H](O)[C@H]7O)[C@H]6O[C@@H]6O[C@H](CO)[C@H](O)[C@H](O)[C@H]6O)C(C)(C)C5CC[C@@]4(C)[C@]1(C)C[C@H]2O)O[C@H]3O (stereo not given in full),nt,nt,3.57µM*,14.7
CCN(CC)c1cc(CCC(=O)NCCc2cccnc2)ccn1,?,10.5%,-9.9%,3.1
CNc1c(NC(=O)c2ccccc2Br)c(=O)oc2ccccc12,i,nt,nt,nt
COc1ccc(CNC(=O)C[C@@H]2C[C@@H](C(C)C)[C@H](CNC(C)=O)C=C2C)cc1,35.5µM*,-22.7%[87.6 µM],-28.3%[87.6 µM],-6.8
CCN(CC)c1cc(CCC(=O)NCc2ccccc2C)ccn1,?,-29.6%,-1.8%,17.7
O=C(Nc1ccccc1)c1cc2n(n1)CC(c1ccc(Cl)cc1)OC2 (stereo not given),?,-15.7%,-5.0%,22.7
SMILES,KDM5B inhibitor,SNCA expr inhib,SNCA viab count,IP6K1 inhibitor
Cc1ccc(N2CC(c3noc(-c4ccncc4)n3)CC2=O)cc1 (stereo not given),i,2.3%,10.6%,12.8
O=C1Nc2ccc(-c3ccccc3)cc2C(=O)N2CCN(C(=O)NC3CCCCC3)C[C@H]12,i,-4.6%[87.6 µM],0.7%[87.6 µM],6.3
CN(C)C[C@@H]1CN(c2ccccn2)C[C@H]1NC(=O)c1ccsc1,22.4µM*,0.8%,6.5%,0.3
O=C(NC1CCN(C(=O)c2ccc(-c3cccs3)cc2)CC1)c1ccccn1,nt,10.4%,?,-7.7
O=C(NC1CCN(Cc2cccc(-c3cccs3)c2)CC1)c1ccccc1,nt,-8.2%,12.9%[12.5 µM],-2.1
Cc1ccc(C(=O)N(CCCN)C(c2nc3cc(Cl)ccc3c(=O)n2Cc2ccccc2)C(C)C)cc1 (stereo not given),nt,nt,29.9µM*,0.4
COC[C@@H]1CN(c2ncccn2)C[C@H]1C(=O)Nc1ccc(OC)nc1,25.1µM*,20.9%,3.1%,4.3
CC(C)CN(Cc1nnc2cc(-c3nc(-c4ccccc4)no3)ccn12)CC(C)C,?,5.5%,3.4%,17.8

# Screening results (PubChem)
